Assay outcomes as filed in PubChem BioAssay.
Most compounds without a hit are left out; they make up all but 2.9% or so of the library.
CF NFkB block: inhibitors of PAF-induced NF-kB signaling, primary screen, cell-based, GFP fluorescence, uHTS; KKLEB NF-kB-GFP reporter, GFP fluorescence overnight; inhibition, % at 5 µM; 0.86% of 360,000 active;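 active = at least 50% inhibition at 5 µM, scaled per plate between neutral and stimulator controls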;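 also: PAF is a Pseudomonas aeruginosa culture filtrate used as stimulus; plate controls were PAF-stimulated DMSO wells for no effect and unstimulated DMSO wells for full effect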
Shn3 inh set2: reduction of Shn3 3'UTR firefly luciferase signal, primary screen, Schnurri-3 inhibitor project, cell-based, Clone20 osteoblasts, set 2; Clone20 osteoblast Shn3 3'UTR firefly luciferase, 24 h; inhibition, % at 12.5 µM; 0.52% of 360,000 active; AID 588674, 2011;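 active = mean inhibition of at least 75% with every replicate also reaching 75%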;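 also: 0% = median of neutral control wells and 100% = pilot-screen positive control compound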
EBV LMP1 NFkB: EBV LMP1-driven NF-kappaB luciferase reporter inhibitors, primary screen, cell-based, luminescence, single point. LMP1-induced NF-kappaB luciferase reporter cells. 0.69% of 350,000 active. inhibition, % at 12.5 µM; in the data active = inhibition above about 41%;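 also: 0% = neutral control wells and 100% = reference inhibitor control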
Peg3 promoter: Peg3 promoter-driven luciferase inhibitors, primary screen, cell-based, HeLa, luciferase luminescence; 1.7% of 360,000 active; HeLa PEG-Prom luciferase reporter, overnight; inhibition, % at 20 µM;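 active = inhibition of at least 50% at 20 µM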
HIF-2a inh: HIF-2a reporter inhibitors, primary screen, luminescence, 786-0 RCC cells. 0.72% of 360,000 active. inhibition, % at 18.8 µM. 786-0 RCC cells HIF-2a reporter, luciferase luminescence, overnight;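 active = inhibition of the luminescence signal of 40% or more relative to plate controls, in a single-dose primary screen at 18.75 µM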
KKLEB cytotox: cytotoxicity in KKLEB CF airway cells, primary screen, cytotoxicity control for CF NF-kB inhibitor project, cell-based, uHTS, fluorescence assay plates; KKLEB CF airway cells viability, ATPlite luminescence, overnight; hits give low values; cells stimulated with P. aeruginosa culture filtrate; activity change (cytotoxicity), % at 5 µM; 0.36% of 360,000 active; AID 602141, 2011;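 active = corrected activity change at or below -50% at 5 µM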
Active calls of the source: *; nt = not tested or not shown; ! = not active in a repeat.

SMILES | CF NFkB block | Shn3 inh set2 | EBV LMP1 NFkB | Peg3 promoter | HIF-2a inh | KKLEB cytotox
Cc1c(C(=O)OC(C)C)sc(N)c1C(=O)OC(C)C | 12 | -22 | -9 | -232 | -241 | 1
COC(=O)C(=O)C1CCc2c(Cl)cc(OC)c(OC)c2C1=O (centres undefined) | -2 | -2 | 87* | 17 | 0 | 3
COc1ccc2[nH]c3c4c(ccc3c2c1)C(=O)C=CC4=O | 64* | 96* | -26 | 117* | 80* | -19
COC(=O)c1c(NC(=O)c2ccc(OC(C)C)cc2)sc2c1CC(C)(C)NC2(C)C | 22 | 12 | -63 | 98* | -7 | -14
CN(C)C(=O)c1cnc(Cc2c[nH]c3ccccc23)c(I)c1 | -12 | -17 | nt | 8 | 13 | -2
Cc1ccc(NC(=O)COC(=O)CCc2c(C)nc3ncnn3c2C)cc1 | -23 | -8 | 6 | -11 | 3 | 1
COc1ccc(C(=O)Nc2ccccc2C(N)=O)cc1 | 2 | -54 | -9 | -257 | -343 | -26
Cc1cc(/C=C(\C#N)C(=O)NCCc2c[nH]c3ccccc23)c(C)n1C | 3 | 9 | 3 | -7 | -2 | 3
COc1ccc(-c2ccccc2)cc1NC(=O)[C@@H]1O[C@H](CO)[C@H](O)[C@H](O)[C@H]1O | 4 | -2 | nt | -2 | 0 | 0
CCCCC[C@@H](/C=C/C1C(=O)C=C[C@H]1C/C=C\CCCC(=O)OC)OC(C)=O (some centres undefined) | 30 | 37 | 18 | 81* | 10 | -11
Cc1cc(N/N=C/c2ccc(O)cc2O)nc(-c2ccccc2O)n1 | 78* | 20 | -2 | 67* | -190 | -2
CCn1c(-c2csc3c2CCC(C)C3)n[nH]c1=S (centres undefined) | 8 | 7 | 2 | 4 | 5 | -5
Cc1ccc(CS/C(Nc2ccccc2C)=C(\C#N)C(=O)NCc2ccco2)c(C)c1 | -4 | 27 | -1 | 51* | 23 | -14
CC1(C)N=C(N)N=C(N)N1c1ccc(CCCCc2ccccc2)cc1 | -7 | 89* | 54* | 24 | 30 | -18
CC(=O)/C=C/c1ccccc1O | 3 | -5 | 52* | 6 | 13 | -10
CCC[C@@H](CN1CCC[C@H]1CN1C(N)=NC[C@@H]1Cc1ccccc1)N1C[C@@H](Cc2ccccc2)N(CCCC2CCCC2)C1=N | -6 | 5 | 11 | -7 | 14 | 9
CC(C)(C)NC(=O)COC(=O)c1c2c(nc3ccccc13)CCC2 | 14 | 15 | -2 | 40 | 14 | -1
Cc1cccc(NC(=O)Nc2c(C)n(C)n(-c3ccccc3)c2=O)c1C | 1 | 16 | 49* | 15 | 19 | 0
O=C(O)C(O)c1ccccc1 (centres undefined) | 10 | 6 | 83*! | 1 | 7 | -12
CN(C)c1ccc(/C=N/NC(=S)NCc2ccco2)cc1 | 7 | -34 | 2 | -67 | -60 | 9
Cc1cc(C(=O)NC2CCCc3c2cnn3-c2cccc(C)c2C)n(C)n1 (centres undefined) | -17 | 91* | 23 | 6 | 11 | -12
O=C(CN1C(=O)c2ccccc2S1(=O)=O)N1CCN(c2ccccc2F)CC1 | 12 | -8 | -3 | 18 | -7 | -3
C=C(NC(=O)C(=C)NC(=O)c1csc(C2=NC3c4csc(n4)C4NC(=O)c5csc(n5)C(C(C)(O)C(C)O)NC(=O)C5CSC(=N5)/C(=C/C)NC(=O)C(C(C)O)NC(=O)c5csc(n5)C3(CC2)NC(=O)C(C)NC(=O)C(=C)NC(=O)C(=C)NC(=O)C(C(C)C)NC2C=Cc3c(C(C)O)cc(nc3C2O)C(=O)OC4C)n1)C(N)=O (centres undefined) | -113 | 86* | 65* | 81* | 64* | -16
CCCNC1=C(N(C(C)=O)c2cccc(F)c2)C(=O)c2ccccc2C1=O | 81* | -38 | 10 | 85* | 73* | -56*
NC(=O)CC(NC(=O)Cc1cccc2ccccc12)c1ccc(NCc2ccc(F)cc2)c([N+](=O)[O-])c1 (centres undefined) | -16 | 30 | 52* | 1 | 17 | -17
SMILES | CF NFkB block | Shn3 inh set2 | EBV LMP1 NFkB | Peg3 promoter | HIF-2a inh | KKLEB cytotox
Cc1ccn2c(Nc3ccccc3C)c(-c3cccnc3)nc2c1 | -16 | -2 | -9 | -5 | -2 | -13
COc1ccc(C2=NN(C(=O)CSC3=NN4CCCC(=O)N=C4S3)C(c3cccc(OC)c3OC)C2)cc1 (centres undefined) | -13 | 1 | 77* | 5 | 11 | 0
CC(=O)Nc1ccc(S(=O)(=O)N2CCN(c3nc(NC4CCCC4)c4ccccc4n3)CC2)cc1 | 14 | 15 | -4 | 85* | 6 | -8
CC(C)NC(=O)CSc1nc(Cc2cccs2)nc2ccccc12 | 8 | 13 | -5 | 15 | -5 | -2
CC1=C(C(=O)OCc2ccc3c(c2)OCO3)C(c2ccccc2OCc2ccccc2)NC(=O)N1 (centres undefined) | 26 | 29 | -4 | 15 | 29 | -3
CCCCCCn1ccc(=N)cc1 | -2 | 86* | 12 | 7 | 19 | 2
C=CCn1c(SCC(C)=O)nc2scc(-c3ccco3)c2c1=O | 6 | -11 | -5 | 11 | 8 | -7
Oc1c(CN2CCCCC2)cc(Br)c2cccnc12 | -2 | 56 | 72* | 39 | -7 | -20
O=C(NCc1ccccc1)C1=C[C@@H](C2CCCCC2)C[C@@H](OCCCCO)O1 | 13 | -18 | -5 | 9 | -2 | 4
N#Cc1ccc(NC(=O)Nc2ccc(Oc3ccc(NC(=O)Nc4ccc(C#N)cc4)cc3)cc2)cc1 | -11 | 91* | 15 | 57* | -36 | 15
NC(CS(=O)O)C(=O)O (centres undefined) | 10 | 0 | 3 | 6 | 0 | -5
O=C1C=C(NNC(=O)c2cccnc2)CC(c2ccco2)C1 (centres undefined) | -9 | 3 | -3 | 3 | 16 | 4
Cc1ccc(-c2cc(C(=O)N3N=C(C(F)F)CC3(O)C(F)F)c3ccccc3n2)cc1C (centres undefined) | 52* | -9 | -18 | -42 | -290 | -50*
COc1ccccc1-c1n[nH]nc1C1=CC(=O)C[C@H](c2ccc(F)cc2)C1 | 16 | 7 | -4 | 28 | 23 | -4
O=C1C(Cl)=C(NCCN2CCCCC2)C(=O)c2ccccc21 | 75* | 95* | 13 | 99* | 87* | -27
Cc1ccc(-c2nn(-c3ccccc3)cc2CN(Cc2ccccc2)C(=O)c2ccco2)o1 | -2 | 70 | 5 | 65* | 26 | 5
COc1c(OC(C)=O)ccc(/C=N\NC(=O)c2ccc(Br)cc2)c1[N+](=O)[O-] | -7 | 16 | 5 | -31 | -24 | -2
CC(=O)[C@@]1(O)CC[C@H]2[C@@H]3CCC4=CC(=O)CC[C@]4(C)[C@H]3[C@@H](O)C[C@@]21C | 48 | 9 | 56* | -13 | 20 | 30
NC(Cc1ccc(C(F)(F)F)cc1)c1csc(Nc2nccc(C(F)(F)F)n2)n1 (centres undefined) | -4 | -11 | nt | 92* | 15 | -10
CCn1c(C)nc2cc(C(=O)N/N=C/c3cccc(O)c3O)ccc21 | 7 | 91* | 0 | -43 | -177 | 0
